Measurements as given in PubChem BioAssay (NCI).
This is part of a sample that, as a whole, favours compounds with a hit. Of some 83,000 tested, about 20% had one in any assay.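 The test compound was applied at a single concentration to cells in 96-well plates for 48 hours, and percent growth was recorded.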 Calls of active or inactive are those of the source.

Each compound was assayed on EKVX NSCLC (assay: NCI-60 one-dose screen, 48 h (100 = growth as untreated, 0 = no growth, -100 = all killed)). Conditions: 10 µM unless noted.
Method: Growth inhibition of the EKVX human Non-Small Cell Lung tumor cell line is measured as a screen for anti-cancer activity. Cells are grown in 96 well plates and exposed to the test compound for 48 hours. Compounds are tested at a single concentration, which is 10^-5 M for most compounds. The reported endpoint is percent growth (GI% or GIPRCNT), where numbers from 0 - 100% represent growth inhibition, and numbers from -100% - 0 represent cell death. For example, a value of 40 represents 60% growth inhibition. A value of 0 means no net growth occurred over the course of the experiment. A value of -40 indicates 40% of cells at the beginning of the experiment died by the end of the experiment. A value of -100 means all cells are dead at the end of the experiment.
NCI-60 Human Tumor Cell Lines Screen was performed using the standard one-dose NCI protocol, which is described in more detail at https://dtp.cancer.gov/discovery_development/nci-60/default.htm.
Compounds with GIPRCNT values below 10 were considered active. Activity score was based on GIPRCNT using the following formula: […]
Score is 0 for GIPRCNT values of 100 or above, 50 for GIPRCNT values of 0, and 100 for GIPRCNT values of -100.
For `CN1CCN(c2nc(-c3csc(-c4ccccc4)n3)cc3ccccc23)CC1`, the growth was 63.5% (inactive).
`O=C(NNc1nc2cc(F)ccc2n2c(CO)ccc12)c1cnccn1` was tested, and the growth was 4.53% (active).
In the case of `Oc1cccc2ccc(-c3nnc(SCc4ccc(O)c5ncccc45)o3)nc12`, the growth is reported as 17.5% (inactive).
`COc1cc(-c2ccc3ncnc(NCc4ccccc4)c3c2)cnc1OC` was tested, and the growth was 6.53% (active).
`N/C(=N\C(N)=N\c1nc2ccccc2s1)c1cccc(F)c1` was tested, and the growth was 81.4% [5 µM] (inactive).
For `CC1=NC2=NC(=O)/C(=C3/N=C(C)C=C(c4ccccc4)N3N)NN2C(c2ccccc2)=C1`, the growth was 83.8% (inactive).
With `CCCCCc1ccc(S(=O)(=O)Nc2cccc(-c3csc(NC(=O)CNCCN(C)C)n3)c2)cc1` the growth was 81.4% (inactive).
For `CCCCCCCn1cc2c(NCCc3ccccc3)ncnc2n1`, the growth was 84.8% (inactive).
With `O=C(CSc1nc2ccccc2c(=O)n1-c1ccccc1)Nc1cccc(C(=O)/C=C/c2ccccc2)c1` the growth was 96.7% (inactive).
For `C#C[C@]1(O)CC[C@H]2[C@@H]3CC=C4c5sc(-c6ccc(C)cc6)nc5CC[C@]4(C)[C@H]3CC[C@@]21C`, the growth was 54% (inactive).
In the case of `O=S(=O)(NCCNc1nccc(-n2cnc3ccccc32)n1)c1ccc(Br)cc1`, the growth is reported as 83.4% (inactive).
With `CCNC(=O)N1CCc2cc(OC)c(OCCc3ccc(OC)cc3)cc2C1c1ccc([N+](=O)[O-])cc1C` (stereo not given) the growth was 42.2% (inactive).
`CCOc1cccc(-c2nc3sccn3c2-c2ccnc(S(C)(=O)=O)n2)c1` was tested, and the growth was 101% (inactive).
With `CCOc1ccc(NC2=C(Cl)C(=O)c3nc(C)ccc3C2=O)cc1` the growth was -97.5% (active).
`CC(C)c1ccc(NCc2cn(-c3ccc(C(=O)O)cc3)nc2-c2cc(C(F)(F)F)cc(C(F)(F)F)c2)cc1` was tested, and the growth was 79.2% (inactive).
`C=CCn1c(SCC(=O)Nc2ccc(C(=O)/C=C/c3ccc(Cl)cc3)cc2)nnc1-c1c[nH]c2ccccc12` was tested, and the growth was 56.1% (inactive).
For `Nc1nc(-c2cccc([N+](=O)[O-])c2)c(N=Nc2ccccc2)s1`, the growth was 51.8% (inactive).
With `NC(N)=Nc1ccc(Oc2ccc(Nc3ccc(Cl)c(C(F)(F)F)c3)cc2)cc1` the growth was 52.4% (inactive).
For `O=S(=O)(NCCCNc1nccc(-c2[nH]c(-c3ccccc3)nc2-c2ccc(Cl)c(O)c2)n1)c1cccc(F)c1`, the growth was 65.2% (inactive).
With `Brc1ccccc1/C=N/Nc1nc(N/N=C/c2ccccc2Br)nc(N2CCOCC2)n1` the growth was 80.2% (inactive).
`COc1cc(-c2nn(C(C)(C)C)cc2-c2ccnc(NCCCNS(=O)(=O)c3ccccc3)n2)ccc1Cl` was tested, and the growth was 36.5% (inactive).
With `CC1(C)CC[C@]23CC[C@]4(C)[C@H](CC[C@@H]5[C@@]6(C)CCCN(CO)C(C)(C)[C@@H]6CC[C@]54C)[C@H]2[C@H]1OC3` the growth was 90.9% (inactive).
With `CCCCCc1ccc(S(=O)(=O)Nc2cc(-c3csc(NC(=O)CN4CCN(C)CC4)n3)ccc2OC)cc1` the growth was 63.4% (inactive).
For `Cc1ccc2c(c1)C13C(=C2Br)CCCN1C(=O)c1ccccc13` (stereo not given), the growth was 91.3% (inactive).
With `C/C(=N\O)[C@H]1C[C@]23CC[C@]4(C)[C@H](CC[C@@H]5[C@@]6(C)CC/C(=N/O)C(C)(C)[C@@H]6CC[C@]54C)[C@H]2[C@H](C)C1(C)OC3` the growth was 70.9% (inactive).
`CCO/C=N/C1=C(C#N)C(c2ccc(F)cc2)c2sc3c(C)cccc3c2O1` (stereo not given) was tested, and the growth was 44.6% (inactive).
With `CC(=O)C1=C(C)NC(NN)=NC1c1cccc(Cl)c1` (stereo not given) the growth was 96.4% (inactive).
For `C=CCn1c(SCC(=O)Nc2ccc(C(=O)/C=C/c3cc(OC)c(OC)c(OC)c3)cc2)nnc1-c1c[nH]c2ccccc12`, the growth was 73.7% (inactive).
`C=C(C)[C@@H]1CC[C@]2(C(=O)NCCCCCN(CCC#N)CCC#N)CC[C@]3(C)[C@H](CC[C@@H]4[C@@]5(C)CCC(=O)C(C)(C)[C@@H]5CC[C@]43C)[C@@H]12` was tested, and the growth was 75.2% (inactive).
For `Cc1ccc(-n2cc(/C=C/C(=O)c3ccc(O)cc3)c(-c3ccc(S(C)(=O)=O)cc3)n2)cc1`, the growth was 91.4% (inactive).
In the case of `O=C(CSc1nnc(-c2ccc(Cl)cc2)n1-c1ccccc1)Nc1cccc(Cl)c1`, the growth is reported as 62.3% (inactive).
`CN1CCN(c2ccc(/C=N/n3cnc4oc(-c5ccccc5)cc4c3=N)cc2)CC1` was tested, and the growth was 88.4% (inactive).
For `CCO/C=N/C1=C(C#N)C(c2ccc(F)cc2)c2sc3c(CC)cccc3c2O1` (stereo not given), the growth was 49% (inactive).
`NS(=O)(=O)c1ccc(Nc2cc(-c3ccccc3)nc(SCC(=O)c3ccccc3)n2)cc1` was tested, and the growth was 97.9% (inactive).
For `O=S(=O)(Oc1ccc(-c2nnc(Nc3ccccc3)s2)cc1)C(F)(F)C(F)(F)C(F)(F)C(F)(F)C(F)(F)C(F)(F)F`, the growth was 99.1% (inactive).
`COc1c(N2CC3CCCNC3C2)c(F)cc2c(=O)c(C(=O)N/N=C/c3ccc4c(c3)OCO4)cn(C3CC3)c12` (stereo not given) was tested, and the growth was 66.6% (inactive).
For `CC(C)(C)c1ccc(-c2nnc(-c3nc4ccccc4nc3Cl)o2)cc1`, the growth was 99.2% (inactive).
In the case of `COc1ccc(-c2nc3cc(Cl)c(Cl)cc3n2CC(=O)N=Nc2c(O)[nH]c3ccc(OC)cc23)cc1`, the growth is reported as 62.9% (inactive).
`COc1cc(/C=C2\C(=O)Nc3ccccc32)ccc1OCc1ccc(F)cc1` was tested, and the growth was 97.7% (inactive).
In the case of `CCNC(=O)N1CCc2cc(OC)c(OCCc3ccc(OC)cc3)cc2C1c1ccc(Cl)cc1C` (stereo not given), the growth is reported as 37% (inactive).
